# Source: publication PMC11062922 (Nature Chemical Biology, 2023)
# Like-named read-outs stand apart in the source and are kept apart here.
# Legend:
# PKN2 = tested on: PKN2; design: species or system human, MV4-11 + K-562 + COLO205 + SK-N-BE2 + OVCAR-8; details: read-out: apparent Kd, n = 1
# SLK = tested on: SLK; design: species or system human, MV4-11 + K-562 + COLO205 + SK-N-BE2 + OVCAR-8; details: read-out: apparent Kd, n = 1
# RIPK2 = tested on: RIPK2; design: species or system human, MV4-11 + K-562 + COLO205 + SK-N-BE2 + OVCAR-8; details: read-out: apparent Kd, compound concentrations: 100 nM and 1000 nM (sheet 'Samples'), n = 1
# TESK2 = tested on: TESK2; design: species or system human, MV4-11 + K-562 + COLO205 + SK-N-BE2 + OVCAR-8; details: read-out: apparent Kd; compound concentrations: 100 nM and 1000 nM (sheet 'Samples'), CATDS: 1; n = 1
# ADCK3 = details: read-out: apparent Kd, n = 1
# NQO1 = details: read-out: apparent Kd, n = 1
# PIM3 = details: read-out: apparent Kd, n = 1
# STK26 = details: read-out: apparent Kd, n = 1
# TESK1 = details: read-out: apparent Kd, n = 1
# TGFBR2 = details: read-out: apparent Kd, n = 1
# [1] = compound concentrations:100 nM and 1000 nM (sheet 'Samples')
# [2] = compound concentrations:100 nM and 1000 nM (sheet 'Lestaurtinib' of Supplementary Table 1),run:Lestaurtinib_02748_R2,Plate:MR024
# [3] = compound concentrations:100 nM and 1000 nM (sheet 'Lestaurtinib' of Supplementary Table 1),run:Lestaurtinib_02584_R3,Plate:MR017
molecule,measurement,setting,value
CCn1c(-c2nonc2N)nc2cnc(Oc3cccc(NC(=O)c4ccc(N(C)C)cc4)c3)cc21 [GSK248233A],potency estimated from few doses,PKN2; [1],1.78 µM
O=C1NC(=O)C(c2ccccc2Cl)=C1Nc1cccc(Cl)c1 [SB-342409],potency estimated from few doses,SLK; [1],0.811 µM
Nc1nonc1-c1nc2cnccc2n1C1CC1 [SB-736302],potency estimated from few doses,"PKN2; compound concentrations: 100 nM and 1000 nM (sheet 'Samples'), CATDS: 0.42822259112974997",0.348 µM
Cc1cc(O)cc(C)c1/C=C/c1cncc(C(=O)OC(C)(C)C)c1 [GW439255X],potency estimated from few doses,RIPK2; CATDS: 1,0.437 µM
COc1cc2ncn(-c3cc(OCC4CCCO4)c(C(N)=O)s3)c2cc1OC (centres unmarked) [GSK204607A],potency estimated from few doses,"SLK; compound concentrations: 100 nM and 1000 nM (sheet 'Samples'), CATDS: 0.28828322823587899",1.16 µM
Cc1nn(-c2ccccc2)c(O)c1C(=O)c1ccccc1 [RO1151080-000],potency estimated from few doses,TESK2,1.36 µM
CNC(=O)c1cncc(/C=C/c2c(Cl)cccc2Cl)c1 [GW445014X],potency estimated from few doses,RIPK2; CATDS: 1,0.773 µM
Lestaurtinib,potency estimated from few doses,"ADCK3; compound concentrations:100 nM and 1000 nM (sheet 'Lestaurtinib' of Supplementary Table 1),run:Lestaurtinib_02364_R1,Plate:MR002",1.63 µM
same,potency estimated from few doses,"ADCK3; compound concentrations:100 nM and 1000 nM (sheet 'Lestaurtinib' of Supplementary Table 1),run:Lestaurtinib_02422_R1,Plate:MR006",0.0808 µM
same,potency estimated from few doses,"ADCK3; compound concentrations:100 nM and 1000 nM (sheet 'Lestaurtinib' of Supplementary Table 1),run:Lestaurtinib_02437_R3,Plate:MR007",0.474 µM
same,potency estimated from few doses,"ADCK3; compound concentrations:100 nM and 1000 nM (sheet 'Lestaurtinib' of Supplementary Table 1),run:Lestaurtinib_02572_R1,Plate:MR015",1.62 µM
same,potency estimated from few doses,"NQO1; compound concentrations:100 nM and 1000 nM (sheet 'Lestaurtinib' of Supplementary Table 1),run:Lestaurtinib_02438_R3,Plate:MR008",1.6 µM
same,potency estimated from few doses,"NQO1; compound concentrations:100 nM and 1000 nM (sheet 'Lestaurtinib' of Supplementary Table 1),run:Lestaurtinib_02765_R1,Plate:MR026",1.44 µM
same,potency estimated from few doses,"NQO1; compound concentrations:100 nM and 1000 nM (sheet 'Lestaurtinib' of Supplementary Table 1),run:Lestaurtinib_03172_R1,Plate:MR031",1.7 µM
same,potency estimated from few doses,"PIM3; compound concentrations:100 nM and 1000 nM (sheet 'Lestaurtinib' of Supplementary Table 1),run:Lestaurtinib_02748_R1,Plate:MR024",0.611 µM
same,potency estimated from few doses,PIM3; [2],0.656 µM
same,potency estimated from few doses,"PIM3; compound concentrations:100 nM and 1000 nM (sheet 'Lestaurtinib' of Supplementary Table 1),run:Lestaurtinib_02748_R3,Plate:MR024",1.43 µM
same,potency estimated from few doses,"PIM3; compound concentrations:100 nM and 1000 nM (sheet 'Lestaurtinib' of Supplementary Table 1),run:Lestaurtinib_02752_R2,Plate:MR025",0.795 µM
same,potency estimated from few doses,"PIM3; compound concentrations:100 nM and 1000 nM (sheet 'Lestaurtinib' of Supplementary Table 1),run:Lestaurtinib_03260_R2,Plate:MR033",0.945 µM
same,potency estimated from few doses,"STK26; compound concentrations:100 nM and 1000 nM (sheet 'Lestaurtinib' of Supplementary Table 1),run:Lestaurtinib_02407_R1,Plate:MR005",1.7 µM
same,potency estimated from few doses,"STK26; compound concentrations:100 nM and 1000 nM (sheet 'Lestaurtinib' of Supplementary Table 1),run:Lestaurtinib_02473_R3,Plate:MR010",2.25 µM
same,potency estimated from few doses,STK26; [3],2.35 µM
same,potency estimated from few doses,"TESK1; compound concentrations:100 nM and 1000 nM (sheet 'Lestaurtinib' of Supplementary Table 1),run:Lestaurtinib_02482_R3,Plate:MR011",1.96 µM
same,potency estimated from few doses,"TESK1; compound concentrations:100 nM and 1000 nM (sheet 'Lestaurtinib' of Supplementary Table 1),run:Lestaurtinib_02487_R1,Plate:MR012",1.31 µM
same,potency estimated from few doses,TESK1; [3],1.96 µM
same,potency estimated from few doses,TESK1; [2],0.994 µM
same,potency estimated from few doses,"TGFBR2; compound concentrations:100 nM and 1000 nM (sheet 'Lestaurtinib' of Supplementary Table 1),run:Lestaurtinib_02443_R3,Plate:MR009",1.57 µM
same,potency estimated from few doses,"TGFBR2; compound concentrations:100 nM and 1000 nM (sheet 'Lestaurtinib' of Supplementary Table 1),run:Lestaurtinib_03172_R3,Plate:MR031",2.21 µM
same,potency estimated from few doses,"TGFBR2; compound concentrations:100 nM and 1000 nM (sheet 'Lestaurtinib' of Supplementary Table 1),run:Lestaurtinib_03252_R2,Plate:MR032",2.12 µM
c1ccc(Oc2ccc(Nc3ccnc4ccc(-c5ccccn5)cc34)cc2)cc1 [GW407034X],potency estimated from few doses,RIPK2; CATDS: 0.62079920866718596,0.189 µM
CSc1ccc(NC2=C(c3ccccc3Cl)C(=O)NC2=O)cc1 [SB-342411],potency estimated from few doses,SLK; [1],1.4 µM
O=C1NC(=O)C(c2ccccc2Cl)=C1Nc1cccc(O)c1 [SB-390527],potency estimated from few doses,"SLK; compound concentrations: 100 nM and 1000 nM (sheet 'Samples'), CATDS: 1",1.14 µM
